31 molecules from PubChem BioAssay (NCATS) can be followed below.

Inconclusive results are not listed. The source made the active and inactive calls. Calls follow the shape of the dose curve; as a rule, active = well fitted curve in the direction sought with a large enough effect; inconclusive = small, poorly fitted or top-dose-only effect, or another doubt; inactive = no such curve, though single readings can be large; an effect the other way counts as inactive or inconclusive. Non-standard residues stand in square brackets, D forms with d. Residues, ends and D or L forms follow the SMILES beside them. *: point of attachment. Nva = CCC[C@H](N)C(=O)O; Cbz = O=C(OCc1ccccc1)*
Potency is read from the fitted curve at half-maximal effect.

The nature of the first test: qHTS of pediatric cancer cell lines to identify multiple opportunities for drug repurposing: Confirmatory screen for OHS-50 cells (AID 1347128).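 Also: compound exposure lasted 48 h at 37 degrees C; nearly all actives have a fitted effect of over 55% in size.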 The following applies: OHS-50 osteosarcoma cells viability; series mostly up to 45.9 µM. In a few lines:
(§1)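 Viability after 48 h compound treatment at 37C, 500-1,000 cells/well, read as ATP luminescence with CellTiter-Glo. Primary screens used 11-point (MIPE, 0.78 nM-46 µM) or 8-point (NPC, 0.59 nM-46 µM) final concentrations; follow-up screens used 11-point dilutions.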
Regarding `C[C@@H](Oc1ccc2[nH]nc(C=Cc3cnn(CCO)c3)c2c1)c1c(Cl)cncc1Cl`, the Potency was 4.14 µM (active).
For `Cc1ccc([N+](=O)[O-])cc1S(=O)(=O)N(C)N=Cc1cnc2ccc(Br)cn12`, the Potency was 0.465 µM (active).
The same measure, in the same setting: under `CNC(=O)Nc1ccc(-c2nc(N3CC4CCC(C3)O4)c3cnn(C4CCC5(CC4)OCCO5)c3n2)cc1` stands 3.29 µM (active).
As for `Nc1nc2c(c(=O)[nH]1)N(C=O)[C@H](CNc1ccc(C(=O)N[C@@H](CCC(=O)O)C(=O)O)cc1)CN2`, the Potency entry was “inactive”.
Same read-out and setting: under `C[C@H](NCc1ccc2c(c1)nc(NC(=O)c1ccc(-c3cn[nH]c3)s1)n2CCc1ccccc1)C(C)(C)C` stands 1.47 µM (active).
The same measure, in the same setting: under `CCC[C@@H](C=O)NC(=O)[C@H](CC(C)C)NC(=O)[C@H](CC(C)C)NC(=O)OCc1ccccc1` (Cbz-Leu-Leu-[Nva]-aldehyde) stands 2.33 µM (active); under `COC(=O)[C@@H]1[C@H]2C[C@@H]3c4[nH]c5ccccc5c4CCN3C[C@@H]2CC[C@@H]1O`, “inactive”; under `C=Cc1c(C)c2cc3nc(cc4[nH]c(cc5nc(cc1[nH]2)C(C)=C5CCC(=O)O)c(CCC(=O)OC)c4C)[C@@]1(C)C3=CC=C(C(=O)OC)[C@H]1C(=O)OC`, “inactive”.
On the same count and under the same terms, the figure for `FC(F)c1nc2ccccc2n1-c1nc(N2CCOCC2)nc(N2CCOCC2)n1` is 1.65 µM (active).
`CC(C)(N)c1ccc(-c2nc3ccccc3nc2-c2ccccc2)cc1`: the Potency is 0.369 µM (active).
On the same count and under the same terms, the figure for `CC(C)(O)Cn1c(NC(=O)c2ccc(-c3cn[nH]c3)s2)nc2cc(CN3CCOCC3)ccc21` is 0.827 µM (active).
Turning to `Cn1cc(CNCC2CCN(c3ncc(C(=O)NO)cn3)CC2)c2ccccc21`, the Potency was 0.131 µM (active).
Same read-out and setting: under `Oc1ccc(-c2ccc(-c3cc(Nc4cccc(CNC5CC5)c4)n[nH]3)cc2)c(O)c1` stands 1.47 µM (active).
On the same count and under the same terms, under `Nc1ncn([C@@H]2O[C@H](CO)[C@@H](O)[C@@H]2O)c(=O)n1` stands 5.85 µM (active); under `C#CCC(Cc1cnc2nc(N)nc(N)c2n1)c1ccc(C(=O)N[C@@H](CCC(=O)O)C(=O)O)cc1` (stereo partly specified), 0.0414 µM (active).
Same read-out and setting: the entry for `COc1ccc(C(C)=O)c(O)c1` is “inactive”.
Regarding `CC(=O)N1CCN(c2ccc(OCc3nn(C)c(C)c3-c3cccc4c(CCCOc5cccc6ccccc56)c(C(=O)O)n(Cc5cccnc5)c34)cc2)CC1`, the Potency entry was “inactive”.
Take `CNC(=O)c1ccc(Nc2cc(Nc3ccccc3S(=O)(=O)C(C)C)c3cc[nH]c3n2)nc1`: the Potency was 8.27 µM (active).
As for `CC(C=CC(=O)NO)=C[C@@H](C)C(=O)c1ccc(N(C)C)cc1`, the Potency is 1.47 µM (active).
As to `CC(C)C[C@H](NC(=O)[C@@H](NC(=O)c1cccc(-c2ccccc2)n1)[C@@H](C)O)B(O)O`, the Potency is 0.131 µM (active).
`O=S(=O)(O)CCSSCCS(=O)(=O)O`: the Potency result was “inactive”.
Take `C=CC(=O)N1CCc2ccc(-n3c(=O)ccc4cnc5ccc(-c6cnn(C)c6)cc5c43)cc21`: the Potency was 7.37 µM (active).
Consider `CC(C)C[C@@H](C=O)NC(=O)[C@H](CC(C)C)NC(=O)[C@H](CC(C)C)NC(=O)OCc1ccccc1` (Cbz-Leu-Leu-Leu-aldehyde), for which the Potency is 0.928 µM (active).
On the same count and under the same terms, under `CC(C(C)N1CC(=O)NC(=O)C1)N1CC(=O)NC(=O)C1` (stereo unspecified) stands “inactive”; under `CC1(C)O[C@@H]2C[C@H]3[C@@H]4CCC5=CC(=O)C=C[C@]5(C)[C@@H]4[C@@H](O)C[C@]3(C)[C@]2(C(=O)CO)O1`, “inactive”; under `NS(=O)(=O)OC[C@@H]1C[C@@H](n2ccc3c(N[C@H]4CCc5ccccc54)ncnc32)C[C@H]1O`, “inactive”.
The same measure, in the same setting: the figure for `CCc1cc(C(C)=NOCc2ccc(C3CCCCC3)c(C(F)(F)F)c2)ccc1CN1CC(C(=O)O)C1` is 23.3 µM (active); for `C=C1C(=CC=C2CCC[C@]3(C)[C@@H]([C@H](C)CCCC(C)(C)O)CC[C@@H]23)C[C@@H](O)C[C@@H]1O` it is “inactive”; for `CC(=O)O[C@@]12CO[C@H]1C[C@H](O)[C@@]1(C)C(=O)[C@H](O)C3=C(C)[C@@H](OC(=O)C(O)[C@@H](NC(=O)OC(C)(C)C)c4ccccc4)C[C@@](O)([C@@H](OC(=O)c4ccccc4)[C@@H]21)C3(C)C` (stereo partly specified) it is 0.0233 µM (active).

Another test in a line: qHTS of pediatric cancer cell lines to identify multiple opportunities for drug repurposing: Confirmatory screen for SK-N-SH cells (AID 1347129).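 Also: cells exposed to compound for 48 h before viability read; nearly all actives have a fitted effect of over 60% in size.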 The following applies: SK-N-SH neuroblastoma cell viability; series mostly up to 46.1 µM. In a few lines: as §1
On the technique in general: Quantitative high-throughput screening tests each substance at several concentrations.
Turning to `C[C@@H](Oc1ccc2[nH]nc(C=Cc3cnn(CCO)c3)c2c1)c1c(Cl)cncc1Cl`, the Potency result was “inactive”.
Regarding `Cc1ccc([N+](=O)[O-])cc1S(=O)(=O)N(C)N=Cc1cnc2ccc(Br)cn12`, the Potency is 0.235 µM (active).
For `CNC(=O)Nc1ccc(-c2nc(N3CC4CCC(C3)O4)c3cnn(C4CCC5(CC4)OCCO5)c3n2)cc1`, the Potency was 1.32 µM (active).
Still for that read-out and setting: the entry for `Nc1nc2c(c(=O)[nH]1)N(C=O)[C@H](CNc1ccc(C(=O)N[C@@H](CCC(=O)O)C(=O)O)cc1)CN2` is “inactive”; for `C[C@H](NCc1ccc2c(c1)nc(NC(=O)c1ccc(-c3cn[nH]c3)s1)n2CCc1ccccc1)C(C)(C)C` it is 0.833 µM (active); for `CCC[C@@H](C=O)NC(=O)[C@H](CC(C)C)NC(=O)[C@H](CC(C)C)NC(=O)OCc1ccccc1` (Cbz-Leu-Leu-[Nva]-aldehyde) it is 1.32 µM (active).
As to `COC(=O)[C@@H]1[C@H]2C[C@@H]3c4[nH]c5ccccc5c4CCN3C[C@@H]2CC[C@@H]1O`, the Potency result was “inactive”.
Take `C=Cc1c(C)c2cc3nc(cc4[nH]c(cc5nc(cc1[nH]2)C(C)=C5CCC(=O)O)c(CCC(=O)OC)c4C)[C@@]1(C)C3=CC=C(C(=O)OC)[C@H]1C(=O)OC`: the Potency result is “inactive”.
Same read-out and setting: the figure for `FC(F)c1nc2ccccc2n1-c1nc(N2CCOCC2)nc(N2CCOCC2)n1` is 2.35 µM (active); for `CC(C)(O)Cn1c(NC(=O)c2ccc(-c3cn[nH]c3)s2)nc2cc(CN3CCOCC3)ccc21` it is 1.32 µM (active); for `Cn1cc(CNCC2CCN(c3ncc(C(=O)NO)cn3)CC2)c2ccccc21` it is 0.469 µM (active).
Same read-out and setting: the entry for `Oc1ccc(-c2ccc(-c3cc(Nc4cccc(CNC5CC5)c4)n[nH]3)cc2)c(O)c1` is “inactive”.
The same measure, in the same setting: the figure for `Nc1ncn([C@@H]2O[C@H](CO)[C@@H](O)[C@@H]2O)c(=O)n1` is 16.6 µM (active); for `C#CCC(Cc1cnc2nc(N)nc(N)c2n1)c1ccc(C(=O)N[C@@H](CCC(=O)O)C(=O)O)cc1` (stereo partly specified) it is “inactive”.
With `COc1ccc(C(C)=O)c(O)c1`, the Potency entry was “inactive”.
The same measure, in the same setting: under `CC(=O)N1CCN(c2ccc(OCc3nn(C)c(C)c3-c3cccc4c(CCCOc5cccc6ccccc56)c(C(=O)O)n(Cc5cccnc5)c34)cc2)CC1` stands “inactive”; under `CNC(=O)c1ccc(Nc2cc(Nc3ccccc3S(=O)(=O)C(C)C)c3cc[nH]c3n2)nc1`, 5.9 µM (active).
For `CC(C=CC(=O)NO)=C[C@@H](C)C(=O)c1ccc(N(C)C)cc1`, the Potency is 2.96 µM (active).
Same read-out and setting: the figure for `CC(C)C[C@H](NC(=O)[C@@H](NC(=O)c1cccc(-c2ccccc2)n1)[C@@H](C)O)B(O)O` is 0.059 µM (active); for `O=S(=O)(O)CCSSCCS(=O)(=O)O` it is “inactive”; for `C=CC(=O)N1CCc2ccc(-n3c(=O)ccc4cnc5ccc(-c6cnn(C)c6)cc5c43)cc21` it is 5.9 µM (active).
`CC(C)C[C@@H](C=O)NC(=O)[C@H](CC(C)C)NC(=O)[C@H](CC(C)C)NC(=O)OCc1ccccc1` (Cbz-Leu-Leu-Leu-aldehyde): the Potency is 0.833 µM (active).
Same read-out and setting: under `CN(C)c1ccc(C(=O)NCCCCCCC(=O)NO)cc1` stands 2.35 µM (active); under `CC(C(C)N1CC(=O)NC(=O)C1)N1CC(=O)NC(=O)C1` (stereo unspecified), “inactive”.
The same measure, in the same setting: the entry for `CC1(C)O[C@@H]2C[C@H]3[C@@H]4CCC5=CC(=O)C=C[C@]5(C)[C@@H]4[C@@H](O)C[C@]3(C)[C@]2(C(=O)CO)O1` is “inactive”.
Same read-out and setting: under `C=C1C(=CC=C2CCC[C@]3(C)[C@@H]([C@H](C)CCCC(C)(C)O)CC[C@@H]23)C[C@@H](O)C[C@@H]1O` stands “inactive”; under `Cc1cc(Nc2ncc3c(n2)N(C)C(=O)N(c2cc(NC(=O)c4cccc(C(F)(F)F)c4)ccc2C)C3)n(C)n1`, 0.332 µM (active).
